Drawing on PubChem BioAssay (NCI), this text covers growth for eight compounds.

What all share (test): NCI-60 one-dose screen, 48 h (100 = growth as untreated, 0 = no growth, -100 = all killed)
Common to all, as to conditions: 10 µM unless noted

Assay [1] relates to DU-145 prostate.
Assay [2] deals with K-562 leukemia.
Assay [3] relates to MALME-3M melanoma.
Assay [4] concerns MDA-MB-231 breast.
The subject of assay [5] is RXF 393 renal.
The test system of assay [6] is SF-268 CNS.
For assay [7], the system named is SF-295 CNS.
In assay [8] the test system is SF-539 CNS.
Assay [9] has as its system UACC-257 melanoma.
The test system of assay [10] is M14 melanoma.
The test system of assay [11] is HCT-15 colon.
Assay [12] has as its system HT29 colon.
Assay [13] has as its system SNB-75 CNS.
Assay [14] deals with SNB-19 CNS.
Assay [15] relates to U251 CNS.
Assay [16] has as its system PC-3 prostate.
Assay [17] has as its system SK-MEL-5 melanoma.
Assay [18] deals with UACC-62 melanoma.
The test system of assay [19] is SK-MEL-28 melanoma.

The panel holds about 83,000 compounds, 20% with a hit somewhere; the sample as a whole holds those more often.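 48-hour exposure, single concentration, 96-well plates; percent growth endpoint where 0 means no net growth. Active: below 10.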 Values without a mark were called inactive. Calls of active or inactive are those of the source.

For `COc1cc(/C=C/C(=O)c2ccccc2)ccc1Oc1nc(Nc2ccc(F)cc2)nc(N(C)C)n1`, the growth was 53.7% in assay [1]; 6.43% (active) in assay [2]; 41.5% in assay [3]; -4.47% (active) in assay [4]; 39.4% in assay [5]; 42.3% in [6]. For the same compound, the growth is 26.5% in [7]; -8.58% (active) in [8]; 21.9% in [9]; 38.7% in [10]; -0.132% (active) in assay [11]; 14.5% in assay [12]. In addition, the growth in assay [13] is 39.9%; in assay [14], 3.33% (active); in [15], 5.24% (active); in assay [16], 30.2%; in [17], 18.9%; in assay [18], 14.8%. Also, in assay [19], the growth was 18%.

With `COc1cc(C2CC(c3cc(OC)c(OC)c(OC)c3)=NN2C(C)=O)ccc1OCc1ccc(F)cc1` (configuration not stated), the growth is 70.6% in [1]; 28% in [2]; 81.8% in assay [3]; 61% in [4]; 73.7% in assay [5]; 72% in [6]. In addition, the growth in assay [7] was 37.7%; in [8], 61.9%; in assay [9], 68.6%; in assay [10], 59.9%; in assay [11], 42.5%; in assay [12], 28.1%. Also, the growth in [13] was 79.5%; in [14], 60.9%; in [15] it was 59.9%; in assay [16] it was 27.7%; in assay [17] it was 29.7%; in assay [18], 52%. Further, the growth in assay [19] was 73.2%.

`COc1cc2oc(-c3cccc(C(=O)Nc4ccc(Cl)cc4)c3)cc(=O)c2c(OCCNC(=O)[C@H](CCC(=O)OC(C)(C)C)NC(=O)OC(C)(C)C)c1OC`: the growth in assay [1] was 108%; in [2], 81.5%; in assay [3], 106%; in assay [4], 85.4%; in [5], 84.3%; in [6] it was 81.8%. Further, the growth in [7] was 94.5%; in assay [8], 87.8%; in assay [9], 107%; in [10], 106%; in [11], 100%; in assay [12], 108%. For the same compound, the growth in [13] was 74.2%; in assay [14] it was 94.8%; in assay [15], 96.8%; in assay [16], 83.5%; in assay [17] it was 89.3%; in assay [18], 82%. The growth in assay [19] is 99.2%.

For the compound `CCOP(=O)(OCCCl)c1nc(-c2ccc(C)cc2)oc1NCc1ccccc1` (configuration not stated), the growth in assay [1] is 96%; in assay [2], 50.3%; in assay [3], 102%; in assay [4], 65.1%; in assay [5] it was 84.4%; in [6], 73.7%. Also, the growth is 79.9% in assay [7]; 87.2% in [8]; 92.6% in assay [9]; 86.3% in assay [10]; 57.6% in assay [11]; 81.7% in [12]. The growth is 69.9% in assay [13]; 65.8% in assay [14]; 74.6% in [15]; 44.4% in [16]; 84.8% in [17]; 60.4% in [18]. Further, the growth in assay [19] was 108%.

For the compound `S=C(NCCc1ccccc1)Nc1ccc(OCc2nc3ccccc3[nH]2)cc1`, the growth in assay [1] is 110%; in assay [2], 101%; in assay [3], 102%; in assay [4], 109%; in [5], 122%; in assay [6], 100%. The growth is 104% in assay [7]; 102% in [8]; 99.1% in assay [9]; 95.9% in assay [10]; 98% in [11]; 108% in assay [12]. In addition, the growth in assay [13] is 103%; in assay [14], 102%; in [15], 99.7%; in assay [16], 105%; in [17] it was 102%; in [18] it was 93.1%. The growth in [19] is 110%.

Consider `COc1ccc2[nH]c(O)c(N=NC(=O)COc3ccc(NC(=O)Nc4ccccc4)cc3)c2c1`, for which the growth in assay [1] is 72.5%; in [2] it was 46.3%; in assay [3], 13.9%; in assay [4] it was 12.9%; in [5], 39%; in [6] it was 41.8%. Further, the growth is 41.7% in assay [7]; -22.7% (active) in assay [8]; 63.9% in [9]; 41.7% in assay [10]; 108% in assay [11]; 52.4% in assay [12]. The growth in assay [13] is 31.6%; in assay [14] it was 14.6%; in assay [15], -4.75% (active); in [16], 40.5%; in [17] it was 69.7%; in assay [18], 10.1%. Moreover, the growth in assay [19] is 8.57% (active).

Turning to `C=C1CCC2C3(C)COC(c4ccccc4F)OC3CCC2(C)C1CC(O)C1=CCOC1=O` (configuration not stated), the growth in assay [1] is 67.2%; in assay [2], 21.3%; in [3], 92.9%; in assay [4], 77.7%; in assay [5], 50.7%; in assay [6] it was 103%. The growth in assay [7] was 77.2%; in [8], 16.3%; in [9] it was 75.1%; in assay [10], 26.5%; in [11], 9.86% (active); in [12], 8.43% (active). Moreover, the growth in [13] was 43.9%; in assay [14] it was 81.5%; in assay [15], 53.4%; in assay [16], 36.5%; in assay [17] it was 65.8%; in assay [18], 73.6%. Moreover, the growth in [19] is 47.6%.

As for `CCN1C(=O)/C(=N\N=C(/C)c2ccc3c(c2)Nc2ccccc2S3)c2cc(Cl)ccc21`, the growth in [1] was 71.8%; in [2], 38.2%; in assay [3], 35.9%; in [4] it was 66.8%; in assay [5], 65.9%; in assay [6] it was 43.8%. Further, the growth in assay [7] was 43.2%; in [8], 73.3%; in [9] it was 25.7%; in assay [10], 67.5%; in assay [11], 46.7%; in assay [12] it was 71.6%. Besides, the growth in [13] was 76%; in assay [14], 64.4%; in [15], 73.7%; in assay [16] it was 40.5%; in [17], 7.2% (active); in assay [18], 32.7%. In addition, in assay [19], the growth is 47.2%.
